Measurements: PubChem BioAssay AID686979 (National Center for Advancing Translational Sciences (NCATS), 2013)
“And” between values parts separate entries of the source, which are not always exact repeats. Equal values may be shown once. Screen size: about 420,000 compounds; about 50,000 (12%) were called active. Not shown: some 26% with an inconclusive outcome. The call rests on the fitted dose curve; in most records, active means well fitted inhibition curve with a large enough effect; inconclusive means small, poorly fitted or top-dose-only effect; inactive means flat fitted curve, though single readings scatter. This excerpt belongs to a sample that is enriched for actives. More than one record can exist for a structure, and the calls need not agree. Where a SMILES comes first, the peptide text is derived from it. [ ]: non-standard residue; d: D form. The star is where a group is joined. PhAc = O=C(Cc1ccccc1)*

Assay: qHTS for Inhibitors of human tyrosyl-DNA phosphodiesterase 1 (TDP1): qHTS in cells in presence of CPT; further: nearly all actives have a fitted effect of over 55% in size
Conditions: chicken DT40 Tdp1-/-;hTDP1 cells + 20 nM CPT, ATP luminescence, 48 h; series mostly up to 46.2 µM; activity change, negative = growth inhibition: at the top concentration
In short: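 Chicken DT40 Tdp1-/- cells stably complemented with human TDP1 were seeded at 400 cells/well in medium containing 20 nM camptothecin, exposed to pin-transferred compounds, and grown at 37 °C for at least 48 hr. Viability was read as ATP luminescence.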
On the % scale 0 is the no-effect control and ±100 the full control effect; potency means the concentration at half of the fitted maximal effect.

Structure (SMILES)	activity change, negative = growth inhibition	Potency
Cc1cc(=O)oc2ccc(OCC(=O)O)cc12	2.43% (inactive)	–
CCc1ccc([C@@H]2CC(=O)[C@@H]3CN(S(=O)(=O)c4ccc(C)cc4)[C@H](c4ccc(Cl)cc4)C[C@@H]3N2S(=O)(=O)c2ccc(C)cc2)cc1	-4.59% (inactive)	–
Cc1ccc2oc(C(=O)N3CCN(C)C[C@@H]3C(C)C)c(C)c2c1	–	inactive
Cc1csc(SCC(=O)Nc2ccc(C)c(S(=O)(=O)N(C)C)c2)n1	-44.9% (inactive)	–
CCCOC(=O)c1cc2ccccc2oc1=O	-2.05% (inactive)	–
Cc1cc2nnc(SCC(=O)N3CCN(c4ccccc4)CC3)n2c(N)n1	-13.6% (inactive)	–
CCCCc1cc2c(s1)CCCC/C2=N/O	-6.51% (inactive)	–
CCCN(CC(=O)Nc1ccc(OC)c(OC)c1)CC(=O)Nc1ccc(F)c(F)c1F	-0.473% (inactive)	–
O=C(Nc1ccccc1Cl)N1CCN(c2ccc3nncn3n2)CC1	3.27% (inactive)	–
CCCc1ccc(OCC(O)CN2CCN(CCO)CC2)cc1 (centres undefined)	6.86% (inactive)	–
CCOC(=O)c1c(S(=O)(=O)N2CCCC(C(=O)NCc3ccc(F)cc3)C2)c(C)n(CC)c1C (centres undefined)	-14.2% (inactive)	–
CCOC(=O)N1CCN(Cc2nc3cc(NC(C)=O)ccc3n2C)CC1	-0.461% (inactive)	–
Cc1nc(SCC(=O)Nc2cc(C)on2)c2c(C)c(C)sc2n1	-1.85% (inactive)	–
Cc1ccc(C2SCC(=O)N2c2ccccc2)cc1 (centres undefined)	10.6% (inactive)	–
CC(Oc1ccc(Br)cc1)C(=O)NC1CCCCCC1 (centres undefined)	-21.9% (inactive)	–
Cc1ccc(-c2cn3c(n2)sc2cc(C(=O)NCc4cccs4)ccc23)c(C)c1	–	23.1 µM (active)
CCOc1ccc(CN2CCN(Cc3ccc4cc(F)ccc4n3)CC2CCO)cc1 (centres undefined)	-4.39% (inactive)	–
COc1ccc(/C=C(\C#N)c2c[nH]c3ccccc23)cc1	–	1.16 µM (active)
Cc1sc2ncnc(SCC(=O)NC3CCS(=O)(=O)C3)c2c1C (centres undefined)	0.145% (inactive)	–
CCn1c(/C=N/NC(=O)c2ccc(OC)cc2)nc2ccccc21	–	13 µM (active)
O=C(CCC1N=C2c3ccccc3N=C(SCc3ccccc3F)N2C1=O)NCCc1ccccc1 (centres undefined)	-5.14% (inactive)	–
COc1ccc(-c2nc(Cn3c(=O)cc(C)c4c(C)nn(-c5ccccc5)c43)c(C)o2)cc1OC	-1.38% (inactive)	–
CC(=O)N1CCN(C(=O)Nc2cccc(C(F)(F)F)c2)CC1	-2.53% (inactive)	–
O=C(c1ccc(NS(=O)(=O)c2ccc3[nH]c(=O)[nH]c3c2)cc1)N1CCCCC1	5.76% (inactive)	–
C[C@H]1CN([C@@H](C)CO)S(=O)(=O)c2ccc(Br)cc2O[C@H]1CN(C)C(=O)c1cnccn1	-9.71% (inactive)	–

Structure (SMILES)	activity change, negative = growth inhibition	Potency
CCn1c(SCC(=O)NC2CC2)nnc1-c1ccccn1	-5.45% (inactive)	–
C/C(=N/NC(=O)C1COc2ccccc2O1)c1ccco1 (centres undefined)	-18% (inactive)	–
COc1cc(-c2nc(S(=O)(=O)c3ccc(Cl)cc3)c(N(C)C)o2)cc(OC)c1OC	-27.9% (inactive)	–
CC(=O)NS(=O)(=O)c1ccc(N/C(N)=N/c2nc(C)cc(C)n2)cc1	6.33% (inactive)	–
O=C(CCC(=O)OCc1cccc(C(=O)Oc2ccccc2)c1)Nc1cccc2ccccc12	-26.9% (inactive)	–
CC1(NC(=O)CCS(=O)(=O)c2ccc(Cl)cc2)CCS(=O)(=O)C1 (centres undefined)	7.44% (inactive)	–
O=c1[nH]c2cccnc2n1-c1ccc([N+](=O)[O-])cc1	-6.6% (inactive)	–
Cc1ccc(O)c(NC(=O)c2cc(-c3ccco3)on2)c1	6.69% (inactive)	–
Cc1c(C=O)c2ccccc2n1CC(=O)O	-0.794% (inactive)	–
CC(=O)Nc1sc2c(c1C(c1cccc(F)c1)N1CCN(CCO)CC1)CCCC2 (centres undefined)	–	23.1 µM (active)
CCn1cc(S(=O)(=O)c2cccc(C)c2)c(=O)c2cc(F)c(N3CCN(C)CC3)cc21	-15.2% (inactive)	–
Fc1ccc(-n2c(Cc3ccccc3)nnc2SCc2nc(-c3ccc(Cl)cc3)no2)cc1	–	13 µM (active)
COc1ccccc1-c1c(C#N)c(N)nc2c1CCC2	12.8% (inactive)	–
O=C1c2ccccc2C(Nc2ccc3c(c2)OCCO3)N1Cc1ccco1 (centres undefined)	–	20.6 µM (active)
CCCCc1ccc(NC(=O)NCc2cccnc2)cc1	-25% (inactive)	–
CCOC(=O)NN1C(=O)c2ccccc2NC1c1ccccc1O (centres undefined)	–	16.4 µM (active)
CCN([C@H](CO)C(C)C)S(=O)(=O)c1ccccc1Br	-1.97% (inactive)	–
COc1ccc(CCNC(=O)c2ccco2)cc1	-28.4% (inactive)	–
CCC1SC(CC)C(=O)N(CC(=O)NC2CCCCC2)C1=O (centres undefined)	8.38% (inactive)	–
CCC1(C)COC(c2ccc(OC)c(OC)c2)OC1 (centres undefined)	-1.89% (inactive)	–
CCN(CC)S(=O)(=O)c1ccc(C(=O)N2CCN(C3=NS(=O)(=O)c4ccccc43)CC2)cc1	-16.6% (inactive)	–
CCOC(=O)C1(Cc2ccccc2C)CCCN(S(C)(=O)=O)C1 (centres undefined)	-19% (inactive)	–
CCC(C)Cn1c(O)cc2nn(-c3nc4ccccc4s3)c(=O)c-2c1C (centres undefined)	–	14.6 µM (active)
CCOC(=O)CCC(NC(=O)c1ccc(CNc2nc3cc(C(F)(F)F)ccc3nc2C(=O)OCC)cc1)C(=O)OCC (centres undefined)	-2.32% (inactive)	–
Cc1ccc(NC(=O)CCOc2ccccc2)cc1S(=O)(=O)Nc1ccccc1Cl	-1.11% (inactive)	–

Structure (SMILES)	activity change, negative = growth inhibition	Potency
CCN(CC)S(=O)(=O)c1cccc(-c2n[nH]c(=S)n2/N=C/c2ccc(C(=O)OC)cc2)c1	-16.5% (inactive)	–
Cc1ccc(NS(=O)(=O)c2ccc(C(C)(C)C)cc2)cn1	-4.37% (inactive)	–
Cc1ccc(S(=O)(=O)N(C)C)cc1NC(=O)c1ccccc1Br	9.43% (inactive)	–
O=C1CCNCCN1[C@H](CO)Cc1ccccc1	0.73% (inactive)	–
O=C1C(c2ccccn2)=[N+]([O-])c2ccccc21	-28.8% (inactive)	–
CC(C)(C)c1ccc(S(=O)(=O)N2CCN(C(=O)c3ccc4c(c3)C(=O)N(Cc3ccncc3)C4=O)CC2)cc1	-0.99% (inactive)	–
COc1cc(CCN=Cc2ccccc2O)c([N+](=O)[O-])cc1OC	9.53% (inactive)	–
CSc1ccc(C(=O)C2CCCN(C(=O)c3ccc(C)nc3)C2)cc1 (centres undefined)	–	20.6 µM (active)
O=C(Nc1ccc(Br)cc1)c1cccc(NC(=O)C2C3CC4OC(=O)C2C4C3)c1 (centres undefined)	-28.6% (inactive)	–
Cc1ccc(N(CC(=O)NC2CCCCC2)C(=O)CCCC(=O)Nc2ccccn2)c(C)c1	-6.89% (inactive)	–
CCn1c(/C=C/Nc2ccccc2)[n+](CC)c2ccc(C(=O)OCC(F)(F)F)cc21	–	25.9 µM (active)
O=C1C2CCCN2C(=O)N1CCCCN1CCN(c2cccc(C(F)(F)F)c2)CC1 (centres undefined)	-24.6% (inactive)	–
Cc1nc(COc2cc3oc(=O)cc(C)c3cc2Cl)cs1	2.52% (inactive)	–
COc1ccc(Cl)cc1NC(=O)CSc1nc(-c2cccs2)cc(C(F)(F)F)n1	–	23.1 µM (active)
FC(F)(F)c1cccc(N/N=C/c2ccccc2)c1	-29.8% (inactive)	–
CCOc1ccc(N(CC(=O)NCc2ccc(OC)cc2)S(=O)(=O)c2c(C)noc2C)cc1	1.59% (inactive)	–
CN1CCC(OC(=O)COc2ccc(Cl)cc2Cl)CC1	2.57% (inactive)	–
N#Cc1ccc(C(C(=O)NCc2ccccc2)n2c(=O)c(-c3ccco3)nc3ccccc32)cc1 (centres undefined)	–	20.6 µM (active)
CN(C)C(=O)[C@@H]1C[C@@H](Sc2nc3ccccc3[nH]2)CN1Cc1ccc(Cl)cc1	0.0416% [at 9.04 µM] (inactive)	–
O=C1/C(=C\c2ccc(O)cc2)CCC1CNc1ccc(Cl)cc1 (centres undefined)	–	4.61 µM (active)
C=CCOc1cccc(C2C(C(=O)c3ccc(C)o3)=C(O)C(=O)N2CCN2CCOCC2)c1 (centres undefined)	-22.3% (inactive)	–
CC(C)C[C@@H](NC(=O)[C@H]1CCCN1C(=O)Cc1ccccc1)C(N)=O (PhAc-[dP]-[dL]-NH2)	-1.96% (inactive)	–
CCCn1c(=NC(C)=O)c(C(=O)OCC)cc2c(=O)n3ccccc3nc21	-16.3% (inactive)	–
O=C(Cc1ccccc1)NNS(=O)(=O)c1ccc([N+](=O)[O-])cc1	-20.3% (inactive)	–
O=C(O)C1=C[C@H](c2cccs2)C[C@H](OCCCCO)O1	1.58% (inactive)	–

Structure (SMILES)	activity change, negative = growth inhibition	Potency
Nc1nc(SC23CC4CC(CC(C4)C2)C3)ns1	-3.87% (inactive)	–
CCOC(=O)CSc1nnc(-c2ccco2)n1C	-0.885% (inactive)	–
CCCCN1C(=O)/C(=C(/C#N)C(N)=O)c2ccccc21	-25.4% (inactive)	–
COc1ccc(Nc2ncc(F)c(N3CCOCC3)n2)cc1	–	20.6 µM (active)
COc1ccc(Cc2nnc(SC)[nH]c2=O)cc1	–	12.6 µM (active)
COCCNc1ncnc2c1nc1n2CCCC1	-12.6% (inactive)	–
CCOC(=O)N1CCC(NC(=O)C(NS(=O)(=O)c2ccc3c(c2)CCN3C(=O)CC)C(C)C)CC1 (centres undefined)	-1.88% (inactive)	–
O=C(c1ccc(Cl)c(S(=O)(=O)N2CCCCCC2)c1)N1CCN(c2ccc(O)cc2)CC1	–	18.4 µM (active)
Cc1ccc(S(=O)(=O)N2CCCC(C(=O)N3CCN(C)CC3)C2)cc1 (centres undefined)	-6.45% (inactive)	–
CC(C)CC(=O)Nc1nnc(S(=O)(=O)N(C)c2ccc(Cl)cc2)s1	–	inactive and 146 nM (active)
Cc1ccc(Cl)cc1NC(=O)NC1COc2ccccc2C1 (centres undefined)	-8.08% (inactive)	–
Cc1ccc(C(=O)Nc2ccc(NC(=O)c3cccs3)cc2)c(C)c1	0.567% (inactive)	–
COc1ccc(CNC(=O)C2=Cc3cccc(OC)c3OC2)cc1OC	-8.55% (inactive)	–
Cc1ccc(NC2=C(c3ccc(C(F)(F)F)cc3)C(=O)c3ccccc32)cc1F	–	8.2 µM (active)
Cc1ccc(Oc2nc3ccccc3n3c(C)nnc23)cc1	-14.2% (inactive)	–
COc1cccc(C(=O)NCC(=O)OCc2cc(=O)n3ccsc3n2)c1	-6.31% (inactive)	–
Cc1cccc(-n2cc(CN3CCN(C(=O)c4ncn[nH]4)CC3)c(-c3cccc(F)c3)n2)c1	-0.232% (inactive)	–
O=c1c2ccccc2nc2n1C(CSCc1ccccc1)CS2 (centres undefined)	–	8.2 µM (active)
COc1ccc(Cn2nnc3c(=O)[nH]c(C4CCN(C(=O)c5ccccc5Cl)CC4)nc32)cc1	-23.2% (inactive)	–
COC(=O)c1cc(NC(=O)c2cccnc2)ccc1N1CCOCC1	6.29% (inactive)	–
O=C(COC(=O)c1cnccn1)Nc1ccc(Cl)cc1C(F)(F)F	-2.73% (inactive)	–
CCc1cc2c(SCC(=O)Nc3ncc(Cl)c(C)c3Cl)ncnc2s1	-29.6% (inactive)	–
COc1ccc(CCNC(=O)Cc2ccc(C)cc2)cc1OC	-25.1% (inactive)	–
O=C(NCCN1CCOCC1)c1cnn(-c2nccc(-c3cccs3)n2)c1C1CC1	2.01% (inactive)	–
